The record followed here is PubChem BioAssay.

SMILES strings stand for the structures. Several values for one entry are separate records, joined by “and”; a condition that tells them apart may be missing. Equal values may be shown once. Results filed as inconclusive are left out. Activity calls are given as the source filed them.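 The calls were made as follows, unless noted: active = compounds whose cell count with miR-34 switched on is under 0.7 times the count with it off; inactive = the rest.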

Test [1] in a line: viability loss in pontine glioma line – cell-based, SU-DIPG-XXV, MIPE5.0, CellTiter-Glo, qHTS, dose response (AID 1347065; cut-off not given, nearly all actives have AC50 up to about 26 µM;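 also: cells exposed to compound for 48 hours before ATP readout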). The conditions noted are these: CellTiter-Glo ATP luminescence. For orientation: ATP-based viability assays read luminescence as a measure of living cells.
Test [2] in a line: SU-DIPG-VI glioma cell viability, MIPE4.0 library, CellTiter-Glo luminescence, qHTS (AID 1347066; cut-off not given, nearly all actives have AC50 up to about 30 µM;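 also: cells exposed to compound for 48 hours before readout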). As to conditions: CellTiter-Glo ATP luminescence.
Test [3] is described as follows: JHH-DIPG-1 glioma cell viability, MIPE5.0 library, CellTiter-Glo luminescence, qHTS (AID 1347067; cut-off not given, nearly all actives have AC50 up to about 26 µM;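 also: cells exposed to compound for 48 hours before readout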). The conditions noted are these: JHH-DIPG-1 glioma viability, CellTiter-Glo ATP luminescence.
A short description of test [4]: SU-DIPG-XXV glioma cell viability, MIPE5.0 library, qHTS (AID 1347068; cut-off not given, nearly all actives have IC50 up to about 30 µM).
A short description of test [5]: sensitizers of A549 cells to miR-34 induction, primary screen, imaging, A549 dox-inducible miR-34, nuclei and caspase counts (AID 1347080). As to conditions: A549 miR-34 inducible, Hoechst nuclei count, 48 h.
A short description of test [6]: survival rescue of mitochondrial mutant cells in low glucose, primary screen, MELAS cybrids, Rieske KO mouse fibroblasts, CellTiter-Glo (AID 1508586;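 active = mean z-score across replicates of 1.96 or higher in either the MELAS or the Rieske mutant cell line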;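 also: z relative to plate mean and SD of compound and empty wells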).
Test [7] deals with NAD(+) hydrolase SARM1 (Homo sapiens) (UniProt Q6SZW1). Description: SARM1 TIR NADase inhibitors, cell lysate, NAD-Glo luminescence (AID 1508614;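 active = compound whose remaining NAD level is above about 45 nM, limit read from the data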;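 also: higher remaining NAD means stronger inhibition of SARM1 NADase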). As to conditions: SAM-TIR HEK293T lysate NADase, at 1 µM, stronger effect = higher value.
Test [8] is described as follows: viability rescue of complex I mutant cybrids, primary screen, cell-based, galactose medium, ATP luminescence (AID 1645843;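 active = z-score of at least 1.8 in each of two replicates, scored against plate mean and spread of sample wells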;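 also: positive z means more ATP and so rescue of galactose-driven cybrid death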). As to conditions: complex I mutant cybrid cells, 72 h, stronger effect = higher value.
In test [9] the target is Mitogen-activated protein kinase 7 (Homo sapiens) (UniProt Q13164). Description: ERK5 transactivation activators in reporter cells, primary screen, cell-based, HTS (AID 1508626;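 active = luciferase signal above three times the same-plate solvent-only control wells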;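 also: luciferase driven by Gal4-ERK5 fusion binding five Gal4 sites before minimal TATA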). As to conditions: HeLa Gal4-ERK5 transactivation, 18 h, at 5 µM, stronger effect = higher value.
The nature of test [10]: inhibitors of Cryptococcus chitosan production, flow cytometry, Cibacron Brilliant Red staining (AID 1347148; call rule not given here;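 also: compound exposure lasted three days at 37 degrees C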). The conditions noted are these: Cryptococcus neoformans chitosan, stronger effect = lower value; at 10 µM unless noted.
[11] abbreviates: stronger effect = lower value, cell number ratio, induced over uninduced.
[12] abbreviates: measured here: relative caspase fold change +Dox/-Dox.
The mark [13] stands for this setting: measured here: total cells with miR-34 induction, stronger effect = lower value.
The mark [14] stands for this setting: measured here: total cells without miR-34 induction.
Setting [15] is: MELAS cybrid survival, CellTiter-Glo 48 h, stronger effect = higher value.
[16] abbreviates: Rieske KO mouse fibroblast survival, CellTiter-Glo 72 h.

NAD(+) hydrolase SARM1 (Homo sapiens), sequence (Q6SZW1 whole entry, looked up): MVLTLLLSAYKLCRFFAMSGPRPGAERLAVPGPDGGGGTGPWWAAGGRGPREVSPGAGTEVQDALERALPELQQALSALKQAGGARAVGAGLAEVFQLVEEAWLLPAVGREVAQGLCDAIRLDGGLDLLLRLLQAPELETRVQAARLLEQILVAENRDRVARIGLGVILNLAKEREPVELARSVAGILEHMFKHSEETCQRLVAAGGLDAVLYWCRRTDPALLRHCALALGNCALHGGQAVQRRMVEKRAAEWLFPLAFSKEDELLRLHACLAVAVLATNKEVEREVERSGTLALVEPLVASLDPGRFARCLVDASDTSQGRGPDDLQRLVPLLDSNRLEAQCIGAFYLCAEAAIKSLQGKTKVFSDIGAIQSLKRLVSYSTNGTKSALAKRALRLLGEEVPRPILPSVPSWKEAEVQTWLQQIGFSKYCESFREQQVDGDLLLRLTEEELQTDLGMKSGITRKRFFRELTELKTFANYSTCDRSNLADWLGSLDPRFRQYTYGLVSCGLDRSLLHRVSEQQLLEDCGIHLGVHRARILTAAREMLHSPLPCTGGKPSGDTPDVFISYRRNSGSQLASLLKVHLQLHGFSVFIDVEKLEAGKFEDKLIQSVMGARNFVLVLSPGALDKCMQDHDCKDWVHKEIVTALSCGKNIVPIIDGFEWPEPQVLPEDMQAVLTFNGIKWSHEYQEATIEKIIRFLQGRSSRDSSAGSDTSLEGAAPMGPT
Mitogen-activated protein kinase 7 (Homo sapiens), sequence (Q13164 whole entry, looked up, the tested form may be a part): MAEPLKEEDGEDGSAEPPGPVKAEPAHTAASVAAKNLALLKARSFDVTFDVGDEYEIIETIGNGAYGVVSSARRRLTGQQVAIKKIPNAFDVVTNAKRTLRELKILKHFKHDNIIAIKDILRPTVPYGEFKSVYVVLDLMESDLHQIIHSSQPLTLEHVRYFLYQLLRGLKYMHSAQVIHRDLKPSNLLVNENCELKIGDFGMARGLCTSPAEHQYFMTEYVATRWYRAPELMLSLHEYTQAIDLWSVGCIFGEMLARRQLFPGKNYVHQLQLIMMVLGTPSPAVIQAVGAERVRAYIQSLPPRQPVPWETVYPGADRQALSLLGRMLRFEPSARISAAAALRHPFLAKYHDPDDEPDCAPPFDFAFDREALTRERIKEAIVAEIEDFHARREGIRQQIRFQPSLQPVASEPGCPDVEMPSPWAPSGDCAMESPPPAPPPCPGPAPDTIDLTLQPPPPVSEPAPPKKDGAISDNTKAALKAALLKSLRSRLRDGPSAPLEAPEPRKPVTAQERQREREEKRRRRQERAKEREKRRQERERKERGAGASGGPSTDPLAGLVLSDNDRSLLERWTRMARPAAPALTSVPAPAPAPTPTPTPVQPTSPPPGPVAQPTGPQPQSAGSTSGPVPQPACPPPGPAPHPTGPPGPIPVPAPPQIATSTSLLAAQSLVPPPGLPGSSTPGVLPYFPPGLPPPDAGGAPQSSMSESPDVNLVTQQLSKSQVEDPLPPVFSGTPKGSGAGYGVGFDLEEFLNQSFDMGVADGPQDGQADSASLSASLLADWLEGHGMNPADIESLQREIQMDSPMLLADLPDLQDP

`CCOc1cc(CC(=O)N[C@@H](CC(C)C)c2ccccc2N2CCCCC2)ccc1C(=O)O`: the outcome in [1], in test [2], in test [3] and in [4] was inactive. Moreover, the fold change in test [5] (setting [11]) is 0.924 (inactive) and 0.888 (inactive) and 0.976 (inactive); in test [5] (setting [12]), 0.881 and 1.49 and 4.38. For the same molecule, the cell count in test [5] (setting [13]) is 8510 and 8490 and 12000; in test [5] (setting [14]), 9210 and 9560 and 12300. The results for the z-score in [6] (setting [15]), in test [6] (setting [16]) and in test [8] were -0.407 (inactive), 0.416 and 3.92 (active), respectively. The remaining NAD in test [7] was 10 nM (inactive).
With `CC(=O)O[C@H]1C[C@@H]2CC[C@@H]3[C@H](CC[C@@]4(C)[C@H]3C[C@H]([N+]3(C)CCCCC3)[C@@H]4OC(C)=O)[C@@]2(C)C[C@@H]1N1CCCCC1`, the call in test [1], in test [2], in test [3] and in test [4] was inactive. The fold change in test [5] (setting [11]) is 0.831 (inactive); in [5] (setting [12]) it was 1.81. Moreover, the cell count worked out at 8710 in test [5] (setting [13]) and 10500 in [5] (setting [14]). Besides, the z-score was 0.144 (inactive) and 0.341 (inactive) in [6] (setting [15]); -0.264 and -0.536 in test [6] (setting [16]); 0.335 (inactive) in test [8]. In test [7], the remaining NAD is 10 nM (inactive). Moreover, the luciferase signal in [9] is 52 AU (inactive).
Regarding `CC1=NN(c2ccccc2)C(=O)C1`, the molecule was called inactive in [1], in test [2], in test [3] and in test [4]. In addition, the fold change in test [5] (setting [11]) is 0.988 (inactive) and 0.936 (inactive) and 0.929 (inactive); in [5] (setting [12]), 0.941 and 1.18 and 0.593. For the same molecule, the cell count in test [5] (setting [13]) was 5320 and 7500 and 8540; in test [5] (setting [14]), 5390 and 8010 and 9190. Besides, in test [10], the fold fluorescence was 4.15 [at 287 µM] (inactive). Further, the z-score in test [6] (setting [15]) was -0.423 (inactive); in test [6] (setting [16]) it was 0.67; in [8] it was 1.25 (inactive). For the same molecule, in test [7], the remaining NAD was 10 nM (inactive).
`O=c1oc2cc(O)ccc2s1`: the outcome in test [1], in [2], in test [3] and in test [4] was inactive. Further, the fold change in test [5] (setting [11]) is 0.941 (inactive); in [5] (setting [12]), 0.692. For the same molecule, the cell count in [5] (setting [13]) was found to be 8830; in test [5] (setting [14]) it was 9380. In addition, the z-score in [6] (setting [15]) is -0.382 (inactive); in [6] (setting [16]), 0.46. The remaining NAD in test [7] was 10 nM (inactive). The luciferase signal in test [9] is 56 AU (inactive).
Take `O=C(O)c1cn(-c2ccc(F)cc2)c2cc(N3CCNCC3)c(F)cc2c1=O`: the result in test [1], in test [2], in [3] and in test [4] was inactive. For the same molecule, the fold change in test [5] (setting [11]) is 0.867 (inactive) and 0.86 (inactive); in test [5] (setting [12]), 3.37 and 1.06. The cell count in test [5] (setting [13]) is 11600 and 8760; in [5] (setting [14]), 13400 and 10200. Moreover, the z-score was 0.702 (inactive) and 0.944 (inactive) in [6] (setting [15]); 0.262 and 0.886 in [6] (setting [16]); 0.12 (inactive) in [8]. In test [7], the remaining NAD is 14 nM (inactive). The luciferase signal in test [9] was 72 AU (inactive).
`Cn1c(=O)c2c(ncn2CC(O)CO)n(C)c1=O` (configuration not stated): the outcome in test [1], in test [2], in [3] and in test [4] was inactive. Also, the fold change in [5] (setting [11]) is 0.891 (inactive) and 0.954 (inactive) and 0.903 (inactive); in test [5] (setting [12]), 1.59 and 0.805 and 1.72. Also, the cell count in [5] (setting [13]) was 9080 and 7480 and 11300; in test [5] (setting [14]), 10200 and 7830 and 12600. The z-score in test [6] (setting [15]) was -0.421 (inactive) and 0.782 (inactive); in [6] (setting [16]) it was 0.428 and -0.0518. Also, the remaining NAD in [7] was 10 nM (inactive). The luciferase signal in test [9] was 20 AU (inactive).
As for `Nc1ccc(S(N)(=O)=O)cc1`, the result in test [1], in [2], in test [3] and in test [4] was inactive. Further, the fold change in [5] (setting [11]) was 0.863 (inactive) and 1.01 (inactive) and 0.955 (inactive); in test [5] (setting [12]), 1.61 and 1.13 and 2.65. Besides, the cell count in test [5] (setting [13]) was 8720 and 8600 and 12400; in [5] (setting [14]), 10100 and 8510 and 12900. For the same molecule, the z-score in test [6] (setting [15]) is -0.359 (inactive) and -1 (inactive); in test [6] (setting [16]), 0.662 and -0.707. Besides, the remaining NAD in test [7] was 10 nM (inactive). The luciferase signal in test [9] is 164 AU (inactive).
